In assay [1] the target is Estrogen receptor (Homo sapiens) (UniProt P03372). As to the kind of experiment: NVS_NR_hER: NovaScreen (NVS) Nuclear Receptor Binding Assay for human Estrogen Receptor (ER) (AID 2283348). In a few lines:
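Scintillation signal from bound radioligand was measured 18 hours after chemical addition to cell-free MCF7 protein extracts, with DMSO as baseline. Activity was scored as signal loss; compounds ran first at 25 uM in duplicate.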

Assay [2] in a line: TOX21_p53_BLA_p2_viability: Viability Assessment in the Tox21 HCT-116 p53 Agonism Beta-lactamase Assay, Phase 2 (AID 2283591).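 Further: compound exposure lasted 16 h at 37 °C; actives lower the ATP signal meaning cytotoxicity.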 In a few lines: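 Cytotoxicity readout: CellTiter-Glo ATP luminescence, 30 min at room temperature, after the beta-lactamase read. Cells were HCT116 exposed 16 h at 37C to compounds pin-transferred at 217-fold dilution from DMSO stocks.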
Assay [3] deals with Cellular tumor antigen p53 (Homo sapiens) (UniProt P04637). The assay can be described thus: TOX21_p53_BLA_p3_ratio: Tox21 HCT-116 p53 Agonism Beta-lactamase Assay, Ratio, Phase 3 (AID 2283596). In outline: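 HCT116 p53-bla cells (4000/well) given compound in DMSO (217-fold dilution) after 5 h, incubated 16 h at 37C. CCF4-AM substrate 2 h at room temperature; 460/530 nm emission ratio, gain fitted against DMSO.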

The target is the same in assay [4]. The assay can be described thus: TOX21_p53_BLA_p5_ratio: Tox21 HCT-116 p53 Agonism Beta-lactamase Assay, Ratio, Phase 5 (AID 2283599). In outline: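 Beta-lactamase reporter ratio (blue 460 nm over green 530 nm, 405 nm excitation) after 2 h CCF4-AM loading, in HCT-116 cells exposed 16 h at 37 C to compounds pinned at 217-fold dilution. Increases relative to DMSO baseline scored.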

Assay [5] in a line: TOX21_p53_BLA_p5_viability: Viability Assessment in the Tox21 HCT-116 p53 Agonism Beta-lactamase Assay, Phase 5 (AID 2283600). In a few lines:
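Compounds, pinned from DMSO at 217-fold dilution, were left on the cells for 16 h. The viability endpoint was ATP content measured by CellTiter-Glo luminescence, where falling signal reflects cytotoxicity.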

For assay [6], the target named is Cellular tumor antigen p53 (Homo sapiens) (UniProt P04637). The assay can be described thus: TOX21_p53_BLA_p4_ratio: Tox21 HCT-116 p53 Agonism Beta-lactamase Assay, Ratio, Phase 4 (AID 2283601). In a few lines:
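Signal is the blue/green (460nm/530nm) ratio of cleaved versus uncleaved CCF4-AM substrate, read after 2 h substrate loading. Cells were HCT116 carrying the p53-responsive beta-lactamase reporter, dosed 16 h at 37C, 5% CO2; CellTiter-Glo measured in parallel.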

Assay [7] addresses bovine Estrogen Receptor (ER), ESR1 (gene 407238) (UniProt P49884). The assay can be described thus: NVS_NR_bER: NovaScreen (NVS) Nuclear Receptor Binding Assay for bovine Estrogen Receptor (ER) (AID 2283345).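 Further: actives lower the bound radioligand count which means they displace the ER ligand.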 In outline:
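Bovine uterine membranes; tritiated or iodinated radioligand; competitive displacement; 18 h; scintillation read; DMSO negative control; 25 uM duplicates, then concentration series for actives.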

Assay [8] can be described thus: TOX21_p53_BLA_p4_viability: Viability Assessment in the Tox21 HCT-116 p53 Agonism Beta-lactamase Assay, Phase 4 (AID 2283597).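 Further: hits lower the luminescence signal meaning cytotoxicity.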 In outline: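 We seeded HCT116 p53 reporter cells at 4000/well and waited 5 h. We then added compounds in DMSO at a 217-fold dilution and incubated for 16 h. Viability was read as CellTiter-Glo luminescence after 30 min at RT.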
Assay [9] concerns the target Cellular tumor antigen p53 (Homo sapiens) (UniProt P04637). The assay can be described thus: TOX21_p53_BLA_p2_ratio: Tox21 HCT-116 p53 Agonism Beta-lactamase Assay, Ratio, Phase 2 (AID 2283592). In a few lines: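 In this cell-based reporter format, HCT116 cells were dosed with chemicals delivered from DMSO by 217-fold dilution and incubated 16 h at 37C. Emission at 460 and 530 nm after 2 h CCF4-AM loading provided the ratio, fitted upward versus DMSO.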

Assay [10] is described as follows: TOX21_p53_BLA_p3_viability: Viability Assessment in the Tox21 HCT-116 p53 Agonism Beta-lactamase Assay, Phase 3 (AID 2283593).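 Further: cells exposed to compound for 16 h before reading.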 In a few lines:
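Cellular ATP was quantified by CellTiter-Glo luminescence, read after 30 min at room temperature. Beforehand, HCT116 cells (4000/well) received compound 5 h post-seeding, 217-fold diluted from DMSO, then incubated 16 h at 37C.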

The nature of assay [11]: CCTE_Harrill_HTTr_Viability_MCF7: CCTE's 6-hour Cell Viability Assessment for the High-Throughput Transcriptomics (HTTr) Platform, in MCF-7 cells cultured in DMEM + 10% fetal bovine serum, Harrill Lab (AID 2284010; active means hit-call score of the fitted dose curve at least 0.9, where 1 is the maximum; inactive means score below 0.9). In outline:
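Membrane integrity was scored by high-content imaging of propidium iodide dye exclusion after a 6 h exposure across an eight-point dilution series. Data were fitted bidirectionally relative to DMSO as negative control and baseline.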

Assay [12] can be described thus: CCTE_Harrill_HTTr_Apoptosis_MCF7: CCTE's 6-hour Apoptosis Assessment for the High-Throughput Transcriptomics (HTTr) Platform, in MCF-7 cells cultured in DMEM + 10% fetal bovine serum, Harrill Lab (AID 2284011; active means hit-call score of the fitted dose curve at least 0.9, where 1 is the maximum; inactive means score below 0.9). In outline:
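Read-out: CellEvent Caspase 3/7 Green signal by high content imaging, gain-of-signal indicating apoptosis. MCF-7 cells, DMEM + 10% FBS, eight-point dilution series, 6 h exposure. Curves fitted bidirectionally relative to DMSO negative control.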

“And” between values parts separate entries of the source, which are not always exact repeats. Equal values may be shown once. Inconclusive results are not listed. Some structures have more than one record in an assay (separate samples or runs), and their calls can disagree. The source made the active and inactive calls. How the source made its calls, unless noted: active means hit-call score of the fitted dose curve at least 0.9, where 1 is the maximum; inconclusive means response in the unintended direction; inactive means score below 0.9.

Cellular tumor antigen p53 (Homo sapiens), sequence (P04637 whole entry, looked up): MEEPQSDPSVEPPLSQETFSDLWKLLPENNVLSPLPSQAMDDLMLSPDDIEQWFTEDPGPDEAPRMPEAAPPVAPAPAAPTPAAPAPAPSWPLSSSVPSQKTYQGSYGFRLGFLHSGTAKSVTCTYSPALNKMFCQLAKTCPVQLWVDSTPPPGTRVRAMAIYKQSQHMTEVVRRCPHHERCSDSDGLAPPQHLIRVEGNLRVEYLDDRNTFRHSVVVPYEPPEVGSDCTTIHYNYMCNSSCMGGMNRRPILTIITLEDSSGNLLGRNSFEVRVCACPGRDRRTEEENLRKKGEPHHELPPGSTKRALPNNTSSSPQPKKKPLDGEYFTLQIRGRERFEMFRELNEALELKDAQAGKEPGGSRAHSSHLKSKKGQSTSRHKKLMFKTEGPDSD
Estrogen receptor (Homo sapiens), sequence (P03372 whole entry, looked up): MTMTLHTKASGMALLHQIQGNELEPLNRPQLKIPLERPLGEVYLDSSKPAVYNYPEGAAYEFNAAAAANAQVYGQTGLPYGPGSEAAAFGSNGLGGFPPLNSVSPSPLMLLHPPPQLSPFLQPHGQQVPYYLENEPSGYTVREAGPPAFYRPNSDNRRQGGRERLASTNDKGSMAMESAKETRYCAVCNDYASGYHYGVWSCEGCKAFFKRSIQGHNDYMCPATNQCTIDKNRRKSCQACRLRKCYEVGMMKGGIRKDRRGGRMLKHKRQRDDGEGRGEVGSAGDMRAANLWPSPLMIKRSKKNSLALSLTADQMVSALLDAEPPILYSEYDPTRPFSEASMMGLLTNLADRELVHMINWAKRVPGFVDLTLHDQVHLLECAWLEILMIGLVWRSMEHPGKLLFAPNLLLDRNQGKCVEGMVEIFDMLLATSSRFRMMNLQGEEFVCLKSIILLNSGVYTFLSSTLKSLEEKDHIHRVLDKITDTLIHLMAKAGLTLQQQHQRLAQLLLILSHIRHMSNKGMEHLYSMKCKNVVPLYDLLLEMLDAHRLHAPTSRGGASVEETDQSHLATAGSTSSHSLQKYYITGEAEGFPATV
bovine Estrogen Receptor (ER), ESR1 (gene 407238), sequence (P49884 whole entry, looked up): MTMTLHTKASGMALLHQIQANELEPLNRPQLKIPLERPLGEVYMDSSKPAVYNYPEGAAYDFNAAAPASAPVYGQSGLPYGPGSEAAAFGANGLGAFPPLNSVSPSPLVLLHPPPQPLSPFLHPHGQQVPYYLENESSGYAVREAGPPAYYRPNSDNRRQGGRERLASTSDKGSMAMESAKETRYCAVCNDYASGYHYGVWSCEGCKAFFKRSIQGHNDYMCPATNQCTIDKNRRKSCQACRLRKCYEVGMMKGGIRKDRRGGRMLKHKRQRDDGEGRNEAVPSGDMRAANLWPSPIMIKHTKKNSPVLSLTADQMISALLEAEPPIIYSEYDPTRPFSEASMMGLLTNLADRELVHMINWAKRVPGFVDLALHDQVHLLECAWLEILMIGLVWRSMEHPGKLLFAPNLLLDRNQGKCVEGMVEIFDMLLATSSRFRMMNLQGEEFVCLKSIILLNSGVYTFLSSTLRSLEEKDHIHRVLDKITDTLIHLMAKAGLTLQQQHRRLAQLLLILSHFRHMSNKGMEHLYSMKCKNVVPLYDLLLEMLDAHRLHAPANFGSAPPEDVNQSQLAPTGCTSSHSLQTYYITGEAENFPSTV

With `CC(C)CC(=O)C1C(=O)c2ccccc2C1=O`, the call in [1], in assay [2], in [3], in [4], in assay [5] and in assay [6] was inactive.
In the case of `O=S(=O)(O)c1cc(Cl)c(Cl)cc1Cl`, the molecule was called inactive in assay [7], in assay [1], in assay [2], in assay [8] and in [4].
`C[C@H](CCC(=O)O)[C@H]1CC[C@H]2[C@@H]3[C@H](O)C[C@@H]4C[C@H](O)CC[C@]4(C)[C@H]3CC[C@]12C`: the values for the AC50 in assay [2] and in assay [8] were 78.5 µM (active) and 87.1 µM (active), respectively. For the same molecule, the call in assay [2], in assay [9], in assay [10], in assay [3], in [8] and in assay [4] was inactive. For the same molecule, in assay [6], the outcome was inactive.
`Cc1cccc(NC(=S)N(C)C)c1`: in assay [7], the result was inactive.
In the case of `COc1ccc(COC=O)cc1`, the molecule was called inactive in assay [7].
Consider `CCN(Cc1cccc(S(=O)(=O)O)c1)c1ccccc1`, for which the call in assay [1], in [2], in assay [3], in assay [8], in assay [4] and in assay [5] was inactive.
As for `Cc1oc(C)c(C(=O)Nc2ccccc2)c1C`, the outcome in [1], in assay [2], in assay [9], in assay [10], in assay [8] and in assay [4] was inactive. In addition, the call in assay [5] and in assay [6] was inactive.
For `CCCCCCC/C=C/C=O`, the molecule was called inactive in [7], in assay [2], in [9], in assay [10], in assay [3] and in assay [8]. Besides, the result in [4] and in assay [5] was inactive.
With `CCN(CC)c1ccc(N=Nc2ccc(S(=O)(=O)N(C)C)cc2)c(S(=O)(=O)NCC[n+]2ccccc2)c1`, in assay [2], the outcome was inactive.
As to `CCN(CC)CCOC(=O)C(c1ccccc1)c1ccccc1`, the outcome in assay [2] was inactive.
For `CNCCC(Oc1ccc(C(F)(F)F)cc1)c1ccccc1` (centres undefined), the AC50 in assay [2] was 68.1 µM (active); in assay [10], 74 µM (active); in assay [8], 67.3 µM (active) and 33.8 µM (active); in assay [5], 73.2 µM (active); in [11] it was 75.8 µM (active); in assay [12], 69.4 µM (active). The molecule was called inactive in [2], in assay [9], in [10], in assay [3], in assay [4] and in assay [5]. Besides, in assay [6], the outcome was inactive.
For the molecule `CCOc1nc2cccc(C(=O)OC(C)OC(=O)OC3CCCCC3)c2n1Cc1ccc(-c2ccccc2-c2nn[nH]n2)cc1` (centres undefined), the call in [1], in assay [11] and in assay [12] was inactive. Further, the AC50 is 8.23 µM (active) in assay [2]; 14 µM (active) in assay [9]; 13 µM (active) in [10]; 34 µM (active) in assay [3]; 13.4 µM (active) in assay [8]; 15.7 µM (active) in assay [4]. The AC50 in assay [5] was 7.02 µM (active); in assay [6] it was 24.4 µM (active).
With `COC(=O)CCC(=O)O`, in assay [2], the result was inactive.
With `S=c1nc[nH]c2nc[nH]c12`, the AC50 in assay [2] is 1.56 µM (active); in [9] it was 7.89 µM (active) and 10.1 µM (active); in [10], 674 nM (active) and 2.62 µM (active); in assay [3], 9.95 µM (active) and 8 µM (active); in assay [8], 1.65 µM (active) and 3 µM (active); in assay [4], 11.1 µM (active) and 8.01 µM (active). Besides, the AC50 in [6] is 6.3 µM (active) and 6.4 µM (active). The outcome in assay [2] and in assay [5] was inactive.
Consider `NC[C@H]1O[C@H](O[C@H]2[C@H](O)[C@@H](O[C@H]3O[C@H](CO)[C@@H](O)[C@H](N)[C@H]3O)[C@H](N)C[C@@H]2N)[C@H](O)[C@@H](O)[C@@H]1O`, for which the result in [2], in assay [9], in assay [10], in [3], in assay [8] and in assay [5] was inactive. In [6], the outcome was inactive. Also, the AC50 in [9] is 3.79 µM (active); in assay [4], 3.34 µM (active).

The values above are taken from PubChem BioAssay (EPA / NIEHS).
